Experimental findings from PubChem BioAssay are described below.

SMILES strings stand for the structures. Records with an inconclusive call do not appear. Active and inactive are the calls of the source.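 Rule for the calls, unless noted: active = percent response above a set limit, the screen-wide mean plus 3 SD (cut at about 130% in these data); inactive = the rest.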

Test [1] is described as follows: rapamycin-like changes in RPL19A-GFP expression – cell-based, S. cerevisiae, multiplex flow cytometry, primary screen (AID 1862; in the data active = percent of DMSO control GFP below about 86%;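 note: lower values mimic rapamycin by blocking the RPL19A rise seen in DMSO cells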). The note with it: S. cerevisiae RPL19A-GFP strain, flow cytometry fluorescence, 3 h; at 10 µM; stronger effect = lower value. For orientation: A flow cytometer gives signals particle by particle.
The nature of test [2]: TOR pathway GLN3 branch reporter MEP2-GFP changes – S. cerevisiae, multiplex flow cytometry, primary screen (AID 1867;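 active = GFP response, as percent of the DMSO control, above the screen-wide mean plus 3 SD, about 139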;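 note: median GFP channel fluorescence of barcode-gated MEP2-GFP cells measured by flow cytometry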). The note with it: S. cerevisiae MEP2-GFP strain, 3 h, at 10 µM, stronger effect = higher value, 100% means same as DMSO wells.
A short description of test [3]: TOR pathway RTG branch CIT2 reporter changes – S. cerevisiae, GFP fusion, multiplex flow cytometry, primary screen (AID 1870).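 Note: barcoded CIT2-GFP strain pooled with four other GFP strains with rapamycin as positive control; median GFP fluorescence per well over plate mean of DMSO wells so 100% = DMSO.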 The note with it: S. cerevisiae CIT2-GFP expression, 3 h, at 10 µM, stronger effect = higher value.
Test [4] is described as follows: TOR pathway LAP4-GFP level changes – S. cerevisiae, multiplex flow cytometry, primary screen (AID 1873;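 active = GFP signal, as percent of the solvent control, above the screen mean plus 3 SD, about 149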). The note with it: S. cerevisiae LAP4-GFP expression, 3 h, at 10 µM, stronger effect = higher value.
Test [5] can be described thus: yeast AGP1-GFP level changes, GLN3 branch – cell-based, multiplex flow cytometry, S. cerevisiae, primary screen (AID 1887;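 active = GFP signal above the screen-wide mean plus 3 SD, that is over about 124.5% of the solvent control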;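 note: AGP1-GFP fusion strain of S. cerevisiae within a five-strain barcoded multiplex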). The following applies: 3 h, at 10 µM, stronger effect = higher value.
Test [6] can be described thus: reduced mouse 2C T cell binding to pMHC/ICAM-1 vesicles – MLPCN validation set, flow cytometry, LFA-1/ICAM-1 modulator project, pilot screen (AID 2523;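 active = response below a set limit, under 55% cells CD8-positive and vesicle-bound, and CD8 cells' 90th-percentile brightness under 279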;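 for vesicle binding response: mean PE anti-B7-1 fluorescence of CD8+ cells relative to row control; 100% = QL9-loaded vesicles with DMSO vehicle in the same plate row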). The following applies: 2C mouse CD8+ T cells, at 7 µM, stronger effect = lower value; double positive events: measured here: CD8+/vesicle+ event percentage.
Test [7] addresses Integrin beta-1 (Homo sapiens) + Integrin alpha-4 (Homo sapiens) (UniProt P13612+P05556). As to the kind of experiment: alpha4beta1 integrin LIBS antibody binding reduction – U937 cells, HUTS-21 mAb, flow cytometry, validation set, VLA-4 allosteric modulator project, pilot screen (AID 2674;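 active = inhibition above 50%, about 3 SD of the validation set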;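 note: antibody binding induced by the VLA-4 ligand LDV present at three times its Kd; 0% = LDV ligand with antibody and no compound and 100% = antibody without LDV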). The following applies: HUTS-21 LIBS mAb binding, at 6.7 µM, stronger effect = higher value, binding induced by LDV ligand.

The nature of test [8]: calorie-restriction mimetic ROS inhibitors, yeast – validation compound set, pilot screen (AID 2706;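 active = superoxide response below 65% of plate, a cut near 3 SD across the whole screen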;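 note: yeast exposed to compound for one week at 30 degrees C before staining; 100% = mean of all compound wells on the same plate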). The following applies: S. cerevisiae aging, superoxide DHE fluorescence; at 10 µM; stronger effect = lower value.
In test [9] the target is Beta-adrenergic receptor kinase 1 (Homo sapiens) (UniProt P25098). As to the kind of experiment: GRK2 binders displacing RNA aptamer, biochemical, validation, human GRK2, bead flow cytometry (AID 488806;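 active = aptamer binding inhibition above 30%, about 3 SD of noise from non-fluorescent compounds; inactive = inhibition at or below 30%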). The note with it: bead-bound GRK2, FAM-aptamer displacement, at 10 µM, stronger effect = higher value.
Test [10] deals with Beta-2 adrenergic receptor (Homo sapiens) (UniProt P07550). As to the kind of experiment: agonist-induced loss of surface beta2AR – cell-based, FAP fluorogen, flow cytometry, validation set, pilot screen (AID 504459;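 active = percent response above 42, roughly 3 SD of non-fluorescent test compounds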;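 note: agonist-driven loss of surface beta2AR via internalization measured by FAP dye flow cytometry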). The note with it: Am2.2-beta2AR cells, at 10 µM, stronger effect = higher value.
The target in test [11] is AP-2 complex subunit beta (Homo sapiens) (UniProt P63010). As to the kind of experiment: beta-arrestin/AP2 interaction blockers – biochemical, validation set, GST-AP2 beads, flow cytometry, pilot screen (AID 504541;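 active = inhibition above 54%, about 3 SD of non-fluorescent compounds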;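 note: AP2 carries R879A mutation and is captured from E. coli lysate; bead-bound FITC arrestin peptide fluorescence measuring arrestin peptide binding to AP2; 0% = DMSO wells and 100% = excess unlabeled arrestin peptide control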). The following applies: FITC arrestin peptide, at 10 µM, stronger effect = higher value, AP2 beta2 appendage fragment, R879A mutant.
Test [12] can be described thus: cytosolic pH regulators acting via V-ATPase – S. cerevisiae, pHLuorin, HTS validation (AID 504600; in the data active = response above about 15%;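 note: plate controls were DMSO for no effect and reference compound for full effect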). The following applies: V-ATPase proton transport, at 10 µM, stronger effect = higher value.
Test [13] deals with anti-desmoglein-3 scFv antibody binding to human DSG3. As to the kind of experiment: blockers of pathogenic pemphigus antibody–desmoglein-3 binding – biochemical, validation compound set, bead-based, flow cytometry, pilot screen (AID 588368;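 active = binding below the plate cutoff, the plate median minus 3 SD, with a reading above zero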;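 note: signal is the median channel fluorescence of bead-bound GFP antibody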). The note with it: Protein G beads, DSG3-Fc, scFv-GFP binding, at 10 µM, stronger effect = lower value.
The nature of test [14]: Nile Red efflux blockade in pump-expressing yeast – validation compound set, multiplex, phenotypic, pilot screen (AID 588506;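 active = efflux inhibition above 0.42, the validation set average plus 4 SD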;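 note: Nile Red retained in cells so higher fluorescence means more efflux inhibition; 0 = negative control wells and 1 = enniatin B 25 µM full block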). The following applies: S. cerevisiae pump-expressing triplex, Nile Red efflux flow cytometry; at 10 µM; stronger effect = higher value; the pumps come from Candida albicans.
For test [15], the target named is ATP-binding cassette sub-family B member 6 (Homo sapiens) (UniProt Q9NP58). As to the kind of experiment: blockers of ABCB6-driven porphyrin uptake – K562-ABCB6 cells, flow cytometry, validation set, pilot screen (AID 588550;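 active = inhibition above the screen-wide mean plus 3 SD, about 51%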;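 note: 0% = DMSO wells and 100% = benzethonium chloride 70 µM positive control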). The note with it: K562-ABCB6 porphyrin accumulation, 1 h, at 10 µM, stronger effect = higher value.
The nature of test [16]: AML differentiation inducers, ER-HoxA9 marrow cells – cell-based, GFP/MAC1 double positive, flow cytometry, validation set, primary screen (AID 588685;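 active = differentiation response of at least 50%, scaled between solvent and reference control, from cells with both markers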;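 note: compound exposure lasts four days before antibody staining and flow analysis; 0% = DMSO wells and 100% = 5 µM fulvestrant positive control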). The note with it: stronger effect = higher value, normalized: vehicle 0, fulvestrant 100.

AP-2 complex subunit beta (Homo sapiens), sequence (P63010 whole entry, looked up, the tested form may be a part, one chain of several): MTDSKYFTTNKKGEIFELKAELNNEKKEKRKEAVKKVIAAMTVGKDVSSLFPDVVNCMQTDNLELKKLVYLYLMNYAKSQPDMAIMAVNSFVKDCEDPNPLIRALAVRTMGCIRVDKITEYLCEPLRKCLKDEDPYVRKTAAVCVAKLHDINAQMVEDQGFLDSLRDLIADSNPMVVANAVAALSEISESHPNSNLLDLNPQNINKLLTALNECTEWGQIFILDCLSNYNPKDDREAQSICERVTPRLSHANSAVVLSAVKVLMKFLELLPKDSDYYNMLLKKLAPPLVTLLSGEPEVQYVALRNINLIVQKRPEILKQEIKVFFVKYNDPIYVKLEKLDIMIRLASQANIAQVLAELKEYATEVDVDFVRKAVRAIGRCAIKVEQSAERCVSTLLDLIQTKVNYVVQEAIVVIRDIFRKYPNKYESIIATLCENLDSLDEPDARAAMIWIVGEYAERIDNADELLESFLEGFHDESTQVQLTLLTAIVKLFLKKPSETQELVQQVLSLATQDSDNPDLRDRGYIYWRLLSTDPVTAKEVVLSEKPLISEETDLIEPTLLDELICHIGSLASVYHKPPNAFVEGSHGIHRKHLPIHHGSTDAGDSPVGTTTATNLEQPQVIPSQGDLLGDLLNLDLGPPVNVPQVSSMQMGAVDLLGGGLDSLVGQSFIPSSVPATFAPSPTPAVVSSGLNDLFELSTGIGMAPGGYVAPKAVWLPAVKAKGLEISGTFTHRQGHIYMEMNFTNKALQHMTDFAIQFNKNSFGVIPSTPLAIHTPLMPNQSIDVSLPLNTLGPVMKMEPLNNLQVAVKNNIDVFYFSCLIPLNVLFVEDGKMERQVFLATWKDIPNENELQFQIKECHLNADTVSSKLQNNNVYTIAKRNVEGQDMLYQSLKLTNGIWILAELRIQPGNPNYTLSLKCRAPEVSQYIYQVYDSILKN
Integrin beta-1 (Homo sapiens) + Integrin alpha-4 (Homo sapiens), sequence (P05556 whole entry, looked up): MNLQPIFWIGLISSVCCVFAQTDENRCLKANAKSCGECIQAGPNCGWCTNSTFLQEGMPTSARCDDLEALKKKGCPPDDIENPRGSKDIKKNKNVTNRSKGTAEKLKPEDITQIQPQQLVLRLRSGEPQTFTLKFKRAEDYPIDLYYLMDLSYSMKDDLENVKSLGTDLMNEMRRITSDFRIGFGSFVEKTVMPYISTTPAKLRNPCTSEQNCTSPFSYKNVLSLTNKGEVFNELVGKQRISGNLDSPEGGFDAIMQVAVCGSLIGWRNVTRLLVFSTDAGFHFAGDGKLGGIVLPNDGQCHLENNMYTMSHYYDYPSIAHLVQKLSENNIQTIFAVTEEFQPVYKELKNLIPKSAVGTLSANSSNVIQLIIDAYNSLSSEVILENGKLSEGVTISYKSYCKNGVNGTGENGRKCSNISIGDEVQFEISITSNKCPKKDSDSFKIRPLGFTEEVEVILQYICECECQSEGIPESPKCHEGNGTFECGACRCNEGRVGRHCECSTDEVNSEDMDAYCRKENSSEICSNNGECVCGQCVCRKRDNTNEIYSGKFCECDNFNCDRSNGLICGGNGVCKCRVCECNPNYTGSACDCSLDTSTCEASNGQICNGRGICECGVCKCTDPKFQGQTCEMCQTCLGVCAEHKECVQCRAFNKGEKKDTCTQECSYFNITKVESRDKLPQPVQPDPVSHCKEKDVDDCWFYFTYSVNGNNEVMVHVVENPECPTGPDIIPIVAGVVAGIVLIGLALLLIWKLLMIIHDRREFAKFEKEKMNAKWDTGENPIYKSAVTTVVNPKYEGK
Integrin beta-1 (Homo sapiens) + Integrin alpha-4 (Homo sapiens), sequence (P13612 whole entry, looked up): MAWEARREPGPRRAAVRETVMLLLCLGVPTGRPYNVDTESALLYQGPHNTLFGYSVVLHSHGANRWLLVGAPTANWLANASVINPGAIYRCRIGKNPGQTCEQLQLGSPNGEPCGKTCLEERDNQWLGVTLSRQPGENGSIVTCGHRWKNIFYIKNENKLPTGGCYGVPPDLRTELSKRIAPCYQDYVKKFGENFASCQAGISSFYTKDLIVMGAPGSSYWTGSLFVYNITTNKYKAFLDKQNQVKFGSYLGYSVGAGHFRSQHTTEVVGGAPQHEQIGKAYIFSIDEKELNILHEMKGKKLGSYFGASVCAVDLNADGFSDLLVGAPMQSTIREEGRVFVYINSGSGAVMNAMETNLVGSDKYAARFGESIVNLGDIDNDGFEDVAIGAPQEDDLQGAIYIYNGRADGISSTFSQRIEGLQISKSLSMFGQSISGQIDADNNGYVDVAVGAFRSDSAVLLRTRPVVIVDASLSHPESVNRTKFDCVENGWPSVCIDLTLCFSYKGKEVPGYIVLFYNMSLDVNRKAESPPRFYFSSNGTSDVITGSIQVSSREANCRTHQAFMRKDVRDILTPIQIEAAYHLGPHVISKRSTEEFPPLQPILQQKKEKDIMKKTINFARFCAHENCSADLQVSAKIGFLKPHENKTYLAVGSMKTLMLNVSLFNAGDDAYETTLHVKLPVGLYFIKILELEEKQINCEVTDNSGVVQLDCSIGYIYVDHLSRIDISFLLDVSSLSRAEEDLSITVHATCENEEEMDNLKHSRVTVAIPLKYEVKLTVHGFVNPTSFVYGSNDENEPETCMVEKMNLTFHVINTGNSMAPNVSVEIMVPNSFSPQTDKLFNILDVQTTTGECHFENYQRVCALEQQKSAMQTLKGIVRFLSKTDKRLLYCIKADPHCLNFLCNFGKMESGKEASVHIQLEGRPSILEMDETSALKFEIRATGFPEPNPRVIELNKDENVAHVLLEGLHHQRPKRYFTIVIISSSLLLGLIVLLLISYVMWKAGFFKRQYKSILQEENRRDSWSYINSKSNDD
Beta-adrenergic receptor kinase 1 (Homo sapiens), sequence (P25098 whole entry, looked up): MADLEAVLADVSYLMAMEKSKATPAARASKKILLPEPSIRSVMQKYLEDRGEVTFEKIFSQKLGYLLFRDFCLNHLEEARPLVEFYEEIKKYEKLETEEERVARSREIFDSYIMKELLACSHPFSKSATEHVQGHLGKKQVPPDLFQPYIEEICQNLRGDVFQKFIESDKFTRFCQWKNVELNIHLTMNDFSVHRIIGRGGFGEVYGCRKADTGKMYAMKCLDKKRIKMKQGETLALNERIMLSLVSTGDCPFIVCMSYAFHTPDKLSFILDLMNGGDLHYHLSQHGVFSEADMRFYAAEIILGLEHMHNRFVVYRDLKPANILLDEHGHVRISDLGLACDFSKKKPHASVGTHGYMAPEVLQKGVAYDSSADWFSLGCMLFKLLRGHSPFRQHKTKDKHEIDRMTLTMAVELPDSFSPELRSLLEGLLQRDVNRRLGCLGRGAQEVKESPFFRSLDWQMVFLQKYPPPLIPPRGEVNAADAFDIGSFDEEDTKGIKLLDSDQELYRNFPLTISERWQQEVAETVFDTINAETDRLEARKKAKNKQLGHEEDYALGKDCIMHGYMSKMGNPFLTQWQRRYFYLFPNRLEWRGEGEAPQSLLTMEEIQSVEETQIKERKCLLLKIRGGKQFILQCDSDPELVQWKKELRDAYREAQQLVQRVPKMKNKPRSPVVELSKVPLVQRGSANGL
ATP-binding cassette sub-family B member 6 (Homo sapiens), sequence (Q9NP58 whole entry, looked up): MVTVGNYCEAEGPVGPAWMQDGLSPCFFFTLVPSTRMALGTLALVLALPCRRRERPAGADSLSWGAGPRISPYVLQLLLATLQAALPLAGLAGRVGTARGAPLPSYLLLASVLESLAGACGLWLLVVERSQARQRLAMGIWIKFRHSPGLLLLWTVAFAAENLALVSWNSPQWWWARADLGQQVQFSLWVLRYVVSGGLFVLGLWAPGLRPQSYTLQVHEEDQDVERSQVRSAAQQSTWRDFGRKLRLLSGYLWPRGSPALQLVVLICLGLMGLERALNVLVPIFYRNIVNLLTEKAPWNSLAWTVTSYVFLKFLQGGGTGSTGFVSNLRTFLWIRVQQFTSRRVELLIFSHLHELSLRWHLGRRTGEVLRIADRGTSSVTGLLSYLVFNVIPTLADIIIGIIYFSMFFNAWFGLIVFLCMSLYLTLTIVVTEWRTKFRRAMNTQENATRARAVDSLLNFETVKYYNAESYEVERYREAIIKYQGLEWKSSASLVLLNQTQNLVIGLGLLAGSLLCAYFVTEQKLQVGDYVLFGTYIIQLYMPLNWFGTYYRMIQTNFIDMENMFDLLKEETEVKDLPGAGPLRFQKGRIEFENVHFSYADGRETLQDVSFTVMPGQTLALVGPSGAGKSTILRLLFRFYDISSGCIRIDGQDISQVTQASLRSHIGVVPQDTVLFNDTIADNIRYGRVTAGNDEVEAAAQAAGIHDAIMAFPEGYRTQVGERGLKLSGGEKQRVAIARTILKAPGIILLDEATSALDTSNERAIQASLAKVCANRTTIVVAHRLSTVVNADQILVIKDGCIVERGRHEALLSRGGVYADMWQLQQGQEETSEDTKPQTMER
Beta-2 adrenergic receptor (Homo sapiens), sequence (P07550 whole entry, looked up): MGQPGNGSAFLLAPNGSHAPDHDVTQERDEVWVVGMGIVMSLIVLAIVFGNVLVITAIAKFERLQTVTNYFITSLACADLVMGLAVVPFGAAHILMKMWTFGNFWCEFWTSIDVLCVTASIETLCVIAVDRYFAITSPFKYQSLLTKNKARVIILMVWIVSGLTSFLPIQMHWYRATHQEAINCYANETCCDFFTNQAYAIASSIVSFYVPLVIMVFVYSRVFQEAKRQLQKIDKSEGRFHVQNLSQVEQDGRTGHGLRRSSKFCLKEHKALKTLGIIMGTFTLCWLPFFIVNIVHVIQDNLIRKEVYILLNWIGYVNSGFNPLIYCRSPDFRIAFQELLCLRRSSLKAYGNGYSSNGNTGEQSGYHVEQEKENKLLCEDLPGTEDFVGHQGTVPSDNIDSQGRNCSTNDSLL

Take `CC1CCc2cc(F)cc3c(=O)c(C(=O)O)cn1c23` (stereo not drawn): in [1], the percent of DMSO control GFP is 99% (inactive). In addition, the figures for the GFP response vs DMSO in [2] and in [4] were 111% (inactive) and 101% (inactive), respectively. Moreover, in [3], the percent response of DMSO control was 95.4% (inactive). Besides, the GFP response, % of DMSO in [5] is 96.5% (inactive). The same compound yielded a double positive events in test [6] of 62.3%. Also, the vesicle binding response in [6] was 204% (inactive). Moreover, the inhibition was -37.8% (inactive) in test [7], 10.9% (inactive) in test [11] and -15% (inactive) in [15]. Moreover, the superoxide response (% of plate) in [8] was 101% (inactive). Also, the aptamer binding inhibition in test [9] is 0% (inactive). For the same compound, the response in [10] was -2.58% (inactive); in test [12], -2.27% (inactive). Also, in test [13], the binding (% of control) was 94% (inactive). Further, the efflux inhibition (fraction of control) in [14] was -0.04 (inactive). Besides, the differentiation response in [16] was -6.6% (inactive).

For `Cc1cc(OC(=O)CNC(=O)OC(C)(C)C)c2c(C)cc(=O)oc2c1`, in test [1], the percent of DMSO control GFP is 101% (inactive). In addition, the GFP response vs DMSO was 105% (inactive) in test [2] and 108% (inactive) in test [4]. In addition, the percent response of DMSO control in test [3] was 97.7% (inactive). The GFP response, % of DMSO in test [5] was 111% (inactive). The same compound gave a double positive events in test [6] of 62.2%. Besides, the vesicle binding response in test [6] was 460% (inactive). Moreover, the inhibition is 10.8% (inactive) in test [7], 6.94% (inactive) in [11] and 2% (inactive) in [15]. In addition, the superoxide response (% of plate) in [8] is 107% (inactive). For the same compound, the aptamer binding inhibition in test [9] is 3% (inactive). Besides, the values for the response in [10] and in test [12] were -17.2% (inactive) and -0.27% (inactive), respectively. Moreover, the binding (% of control) in test [13] is 93.1% (inactive). Further, the efflux inhibition (fraction of control) in test [14] is 0 (inactive). For the same compound, the differentiation response in [16] is 3.88% (inactive).

In the case of `O=C(CN1C(=O)C2CCc3[nH]c4ccccc4c3C2C1=O)N1CCCC1` (stereo not drawn), in test [1], the percent of DMSO control GFP was 89.1% (inactive). Further, the GFP response vs DMSO is 121% (inactive) in test [2] and 78.1% (inactive) in test [4]. Moreover, the percent response of DMSO control in [3] was 106% (inactive). In addition, the GFP response, % of DMSO in test [5] is 87.3% (inactive). This compound also showed a double positive events in test [6] of 48%. Moreover, the vesicle binding response in [6] is 72.2% (active). In addition, the inhibition in [7] was 22.9% (inactive); in test [11], -3.8% (inactive); in test [15] it was 9% (inactive). For the same compound, the superoxide response (% of plate) in [8] was 95.1% (inactive). Besides, in [9], the aptamer binding inhibition was 3% (inactive). For the same compound, the response in test [10] is -15.3% (inactive); in test [12], -4.07% (inactive). Moreover, the binding (% of control) in test [13] was 103% (inactive). Besides, the efflux inhibition (fraction of control) in [14] is 0.09 (inactive). Besides, the differentiation response in test [16] is 4.91% (inactive).

For `COc1ccc(NC(=S)N2CCN(CCN3C(=O)c4cccc5cccc(c45)C3=O)CC2)cc1`, the percent of DMSO control GFP in test [1] was 101% (inactive). The GFP response vs DMSO is 129% (inactive) in test [2] and 90.2% (inactive) in [4]. Also, the percent response of DMSO control in test [3] was 104% (inactive). For the same compound, the GFP response, % of DMSO in test [5] is 91.9% (inactive). This compound also had a double positive events in [6] of 59.1%. In addition, in test [6], the vesicle binding response was 31.6% (inactive). Besides, the inhibition in test [7] was -6.15% (inactive); in test [11], 24.4% (inactive); in [15], 9% (inactive). In test [8], the superoxide response (% of plate) was 86.5% (inactive). Also, the aptamer binding inhibition in [9] was 0% (inactive). Also, the response in test [10] is -4.94% (inactive); in test [12] it was -0.62% (inactive). Moreover, the binding (% of control) in [13] is 105% (inactive). Further, the efflux inhibition (fraction of control) in [14] was 0.34 (inactive). The differentiation response in [16] was 18% (inactive).

What is called inhibition is the relative decrease from the control value, in per cent.
